Experimental data published in PubChem BioAssay AID1159580 (chemical genetic matrix, 2015).
“And” between values parts separate entries of the source, which are not always exact repeats. Equal entries are not always repeated. About 2,000 (36%) of roughly 5,500 compounds were called active. Roughly 18% stayed inconclusive and do not appear here. No stated cut-off is given here; in the data, active means normalized growth mostly below about 0.91 (no sharp cut-off); inconclusive means no clear call, values can overlap the other calls; inactive means mostly above about 0.92. Some of the results follow.

Experiment: chemical genetic growth profiling, strain panel (AID 1159580);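 further: tested at 20 µM; growth read once vehicle control cultures reached saturation at 30 °C; 1 = growth at the plate median or of vehicle wells; lower values mean less growth of the strain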
Details: S. cerevisiae deletion strains, growth OD

Measured: normalized growth

CC1(C)CC[C@]2(C(=O)O)CC[C@]3(C)C(=CCC4[C@@]5(C)CC[C@@H](O)C(C)(C)C5CC[C@]43C)C2C1 (stereo partly drawn)
inactive: locus YAL021C, strain ccr4, hits give low values 1.02 | locus YAL026C, strain drs2, hits give low values 1.01 | locus YAL030W, strain snc1, hits give low values 1.03 | locus YBL061C, strain skt5, hits give low values 1.01 | locus YBR009C, strain hhf1, hits give low values 0.995 | locus YBR021W, strain FUR4, hits give low values 1.02 | locus YBR023C, strain chs3, hits give low values 1.01 | locus YBR171W, strain sec66, hits give low values 1.05 | locus YBR229C, strain ROT2, hits give low values 1.01 | locus YBR231C, strain swc5, hits give low values 1.02 | locus YBR279W, strain paf1, hits give low values 1.01 | locus YCL011C, strain gbp2, hits give low values 1.01 | locus YCL016C, strain dcc1, hits give low values 1.03 | locus YCL029C, strain bik1, hits give low values 1.01 | locus YCL069W, strain vba3, hits give low values 1.02 | locus YCR088W, strain abp1, hits give low values 1.01 | locus YDL005C, strain med2, hits give low values 1.03 | locus YDL035C, strain GPR1, hits give low values 1.01 | locus YDL040C, strain nat1, hits give low values 1.01 | locus YDL074C, strain BRE1, hits give low values 1.06 | locus YDL101C, strain DUN1, hits give low values 1.02 | locus YDL134C, strain PPH21, hits give low values 1.04 | locus YDL185W, strain tfp1, hits give low values 1.02 | locus YDR001C, strain nth1, hits give low values 1.01 | locus YDR069C, strain doa4, hits give low values 1.05 | locus YDR101C, strain arx1, hits give low values 0.991 | locus YDR137W, strain rgp1, hits give low values 1.07 | locus YDR150W, strain NUM1, hits give low values 1.01 | locus YDR159W, strain sac3, hits give low values 1.04 | locus YDR162C, strain NBP2, hits give low values 1.05 | locus YDR195W, strain ref2 0.987 | locus YDR297W, strain sur2, hits give low values 1 | locus YDR318W, strain mcm21, hits give low values 1.02 | locus YDR334W, strain swr1, hits give low values 1.03 | locus YDR335W, strain msn5, hits give low values 1.02 | locus YDR388W, hits give low values 1.02 | locus YDR392W, strain spt3, hits give low values 1.03 | locus YDR502C, strain sam2, hits give low values 1.02 | locus YEL003W, strain gim4, hits give low values 1.02 | locus YEL037C, strain rad23, hits give low values 1.01 | locus YEL061C, strain CIN8 (second series), hits give low values 1 | locus YER015W, strain faa2, hits give low values 1.01 | locus YER016W, strain bim1, hits give low values 1.03 | locus YER110C, hits give low values 1.02 | locus YER111C, strain swi4, hits give low values 1.01 | locus YER155C, strain BEM2 (second series), hits give low values 1.02 | locus YER155C, strain BEM2, hits give low values 1.01 | locus YER167W, strain BCK2, hits give low values 1.01 | locus YFR010W, strain ubp6, hits give low values 1.01 | locus YGL078C, strain dbp3, hits give low values 1.04 | locus YGL086W, strain mad1, hits give low values 1.03 | locus YGL167C, strain pmr1, hits give low values 1.03 | locus YGL173C, strain kem1, hits give low values 1.02 | locus YGL227W, strain vid30, hits give low values 1.01 | locus YGL240W, strain doc1, hits give low values 1.03 | locus YGL248W, strain PDE1, hits give low values 1.02 | locus YGL253W, strain hxk2, hits give low values 1.01 | locus YGR135W, strain pre9, hits give low values 1.02 | locus YGR229C, strain SMI1, hits give low values 1.05 | locus YGR252W, strain gcn5, hits give low values 0.944 | locus YHR013C, strain ard1, hits give low values 1.04 | locus YHR027C, strain rpn1, hits give low values 1.02 | locus YHR030C, strain SLT2, hits give low values 1.01 and 1.02 | locus YHR079C, strain IRE1 (second series), hits give low values 1.01 | locus YHR079C, strain IRE1, hits give low values 1.05 | locus YHR094C, strain hxt1, hits give low values 1.01 | locus YHR129C, strain ARP1, hits give low values 1.01 | locus YHR142W, strain chs7, hits give low values 1.02 | locus YHR200W, strain rpn10, hits give low values 1.01 | locus YIL066C, strain RNR3, hits give low values 1.03 | locus YIL073C, strain SPO22, hits give low values 1.05 | locus YIL125W, strain kgd1, hits give low values 1.01 | locus YJL092W, strain hpr5, hits give low values 1.02 | locus YJL095W, strain BCK1 (second series), hits give low values 1.03 | locus YJL095W, strain BCK1, hits give low values 1.05 and 1.02 | locus YJL115W, strain asf1, hits give low values 1.01 | locus YJL129C, strain trk1, hits give low values 1.04 | locus YJL134W, strain LCB3, hits give low values 1.01 | locus YJL154C, strain vps35, hits give low values 1.01 | locus YJL164C, strain tpk1, hits give low values 1.02 | locus YJL166W, strain qcr8, hits give low values 1.02 | locus YJL168C, strain set2, hits give low values 1.02 | locus YJL187C, strain SWE1 (second series), hits give low values 1.04 | locus YJR043C, strain POL32, hits give low values 1 | locus YJR066W, strain TOR1, hits give low values 0.982 | locus YKL160W, strain elf1, hits give low values 1.02 | locus YKL190W, strain CNB1, hits give low values 1.02 | locus YKR001C, strain vps1, hits give low values 0.993 | locus YKR026C, strain gcn3, hits give low values 1.02 | locus YKR091W, strain srl3, hits give low values 1.02 | locus YLL001W, strain dnm1, hits give low values 1.01 | locus YLL026W, hits give low values 1.02 | locus YLL041C, strain sdh2, hits give low values 1.02 | locus YLR027C, strain aat2, hits give low values 1.01 | locus YLR039C, strain RIC1, hits give low values 1.11 | locus YLR058C, strain SHM2, hits give low values 1.02 | locus YLR102C, strain apc9, hits give low values 1.02 | locus YLR113W, strain HOG1, hits give low values 0.951 | locus YLR221C, strain rsa3, hits give low values 1 | locus YLR258W, strain gsy2, hits give low values 1.01 | locus YLR262C, strain YPT6 (second series), hits give low values 0.984 | locus YLR262C, strain YPT6, hits give low values 1.1 | locus YLR268W, strain sec22, hits give low values 0.986 | locus YLR320W, strain mms22, hits give low values 1.01 | locus YLR342W, strain FKS1 (second series), hits give low values 0.964 | locus YLR342W, strain FKS1, hits give low values 1.01 | locus YLR357W, strain rsc2, hits give low values 1.03 | locus YLR370C, strain arc18, hits give low values 1 | locus YLR371W, strain rom2, hits give low values 0.992 | locus YLR384C, strain iki3, hits give low values 1.02 | locus YLR418C, strain cdc73, hits give low values 1.09 | locus YML016C, strain PPZ1, hits give low values 1.01 | locus YML032C, strain rad52, hits give low values 0.991 | locus YML120C, strain ndi1, hits give low values 1.01 | locus YML124C, strain tub3, hits give low values 1.01 | locus YMR058W, strain fet3, hits give low values 1.02 | locus YMR078C, strain ctf18, hits give low values 1.02 | locus YMR125W, strain sto1, hits give low values 1.04 | locus YMR129W, hits give low values 1.01 | locus YMR205C, strain PFK2, hits give low values 1.03 | locus YMR223W, strain ubp8, hits give low values 1.02 | locus YMR231W, strain pep5, hits give low values 1.02 | locus YMR307W, strain GAS1, hits give low values 0.976 | locus YNL067W, strain RPL9B, hits give low values 1.05 | locus YNL071W, strain lat1, hits give low values 1 | locus YNL128W, strain TEP1, hits give low values 1.03 | locus YNL183C, strain NPR1, hits give low values 0.994 | locus YNL209W, strain ssb2, hits give low values 1.01 | locus YNL233W, strain BNI4, hits give low values 1.03 | locus YNL248C, strain rpa49, hits give low values 1.01 | locus YNL250W, strain rad50, hits give low values 1.04 | locus YNL271C, strain bni1, hits give low values 1.03 | locus YNL298W, strain CLA4, hits give low values 1.07 | locus YNL307C, strain MCK1, hits give low values 1.03 | locus YNL322C, strain KRE1 (second series), hits give low values 1.04 | locus YNR049C, strain mso1, hits give low values 1.02 | locus YNR052C, strain pop2, hits give low values 1.03 | locus YOL012C, strain htz1 1.33 | locus YOL147C, strain pex11, hits give low values 1 | locus YOR001W, strain rrp6, hits give low values 1.02 | locus YOR061W, strain CKA2, hits give low values 1.02 | locus YOR069W, strain VPS5, hits give low values 1.02 | locus YOR070C, strain gyp1, hits give low values 1.03 | locus YOR080W, strain dia2, hits give low values 1.01 | locus YOR083W, strain WHI5, hits give low values 1.02 | locus YOR106W, strain vam3, hits give low values 1.03 | locus YOR136W, strain idh2, hits give low values 1.01 | locus YOR144C, strain elg1, hits give low values 1.01 | locus YOR184W, strain ser1, hits give low values 1.03 | locus YOR231W, strain MKK1, hits give low values 0.997 | locus YOR265W, strain rbl2, hits give low values 1.02 | locus YOR270C, strain vph1, hits give low values 0.997 | locus YOR290C, strain snf2, hits give low values 1.02 | locus YOR316C, strain cot1, hits give low values 1.01 | locus YPL051W, strain arl3, hits give low values 1 | locus YPL078C, strain atp4, hits give low values 1.04 | locus YPL106C, strain sse1, hits give low values 1.03 | locus YPL240C, strain hsp82, hits give low values 1.01 | locus YPL256C, strain CLN2, hits give low values 1.05 | locus YPR119W, strain clb2, hits give low values 1.01 | locus YPR141C, strain kar3, hits give low values 1.02 | locus YPR163C, strain tif3, hits give low values 1.02 | locus YPR167C, strain met16, hits give low values 1.03 | strain wtn01, hits give low values 1
active: locus YKL009W, strain mrt4, hits give low values 1.45 [resistant] | locus YKL068W, hits give low values 1.21 [resistant] | locus YKL085W, strain MDH1 (second series), hits give low values 1.09 [resistant] | locus YKL085W, strain MDH1, hits give low values 1.09 [resistant]
